The nature of assay [1]: P-glycoprotein substrates identified in KB-3-1 adenocarcinoma cell line, qHTS therapeutic library screen (AID 1346986). Note: nearly all actives have a fitted effect of over 60% in size.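 Note: potency is for cytotoxicity meaning loss of cell viability.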 Conditions: KB-3-1 parental cells viability, CellTiter-Glo, 72 h; series mostly up to 44.5 µM. In short, it runs like this:
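Using luminescence to quantify ATP, parental and P-gp-overexpressing KB cells were compared after 72 h compound titration. KB-8-5-11 was also run with the P-gp inhibitor tariquidar.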
A general note: In qHTS, concentration-response curves come from the screen itself.

The nature of assay [2]: P-glycoprotein substrates identified in KB-8-5-11 adenocarcinoma cell line, qHTS therapeutic library screen (AID 1346987). Note: nearly all actives have a fitted effect of over 65% in size. Conditions: KB-8-5-11 (P-gp overexpressing) viability, CellTiter-Glo, 72 h; series mostly up to 44.5 µM. In short, it runs like this:
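In this qHTS, P-gp-rich KB-8-5-11 cells received library compounds across a concentration range. Viability was quantified by luminescence after 72 h at 37 degree C.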

SMILES strings stand for the structures. Several values for one entry are separate records, joined by “and”; a condition that tells them apart may be missing. Identical values can stand only once. Inconclusive results are not listed. A call without a number means that no potency is given here. A number with no mark means an inactive call. Activity calls are given as the source filed them. Calls come from the whole dose curve; as a rule, active = well fitted curve in the direction sought with a large enough effect; inconclusive = small, poorly fitted or top-dose-only effect, or another doubt; inactive = no such curve, though single readings can be large; an effect the other way counts as inactive or inconclusive.
Potency is the fitted concentration of half-maximal effect.

`CC(=O)O[C@@H]1c2c3c(cc(O)c2C(=O)O[C@@H]1C)O[C@@]1(C)[C@@H](O)C[C@H]2C(C)(C)C(=O)C=C[C@]2(C)[C@@H]1C3`: the Potency entry in assay [1] is “inactive”. Still for that read-out and setting: in the case of `C/C(=C\CCC1(C)C2CCC(C2)C1(C)O)C(=O)O` (stereo unspecified) it was “inactive”. Same read-out and setting: in the case of `CC1CCN(C(=O)CC#N)CC1N(C)c1ncnc2[nH]ccc12` (stereo unspecified) it was “inactive”; in that of `Cc1cc(Nc2nc(NC(C)c3ncc(F)cn3)ncc2Cl)n[nH]1` (stereo unspecified), “inactive”. For the compound `CC(NC(=O)C(O)C(C)C)C(=O)NC1C(=O)N(C)CCc2ccccc21` (stereo unspecified), the Potency result in assay [1] and in assay [2] was “inactive” in each case. `C[C@@H]1O[C@@H](OC[C@H]2O[C@@H](OC(CCCCc3ccc(O)cc3)CCc3ccc(O)cc3)[C@H](O)[C@@H](O)[C@@H]2O)[C@H](O)[C@H](O)[C@H]1O` (stereo partly specified): the Potency entry in assay [1] and in assay [2] was “inactive” throughout.

For the compound `Cc1c2cc(c(C(=O)O)c1C)OC1OC(C(O)C(O)C1O)C(O)C(O)C1OC(O2)C(O)C(O)C1O` (stereo unspecified), the Potency entry in assay [1] and in assay [2] was “inactive” throughout. As to `CN[C@@H]1[C@H](O[C@H]2[C@H](O[C@@H]3[C@@H](O)[C@H](O)[C@@H](N=C(N)N)[C@H](O)[C@H]3N=C(N)N)O[C@@H](C)[C@]2(O)C=O)O[C@@H](CO)[C@H](O)[C@H]1O`, the Potency result in assay [1] and in assay [2] was “inactive” in each case. Take `CCCn1c(=O)c2[nH]c(-c3ccc(OCC(=O)O)cc3)nc2n(CCC)c1=O`: the Potency entry in assay [1] and in assay [2] was “inactive” in each case.

Consider `CC1C(=O)OCC2=CCN3CCC(OC(=O)C(C)(O)C1(C)O)C23` (stereo unspecified), for which the Potency entry in assay [1] and in assay [2] was “inactive” throughout.

Take `C=CC(C)(C)C12C=C(OC)C(=O)N3C(C(C)C)C(=O)NC31N(OC)c1ccccc12` (stereo unspecified): the Potency entry in assay [1] and in assay [2] was “inactive” each time.

For the compound `CC(=O)N1CCN(C(=O)Cc2ccc(Nc3ncc(F)c(Nc4ccc(C(=O)Nc5ccccc5Cl)cc4)n3)cc2)CC1`, the Potency in assay [1] was 2910 nM (active).

`COc1nc2sc(C(=O)NC3CC3)c(N)c2c(C)c1Cl`: the Potency result in assay [1] and in assay [2] was “inactive” each time. For the compound `O=C(CN1C(=O)C2(CCCC2)NCC1c1cc(F)cc(F)c1)Nc1ccc2c(c1)CC1(C2)C(=O)Nc2ncccc21` (stereo unspecified), the Potency result in assay [1] is “inactive”. With `O=C(O)Cc1cn(C2OCC(O)C(O)C2O[C@@H]2O[C@H](CO)[C@@H](O)[C@H](O)[C@H]2O)c2ccccc12` (stereo partly specified), the Potency entry in assay [1] and in assay [2] was “inactive” throughout. Turning to `O=C(Nc1ccc(-c2ccncc2)cc1)N[C@H](CO)c1ccccc1`, the Potency result in assay [1] is “inactive”. Take `COC(=O)CCSCc1ccc(-c2onc(C)c2NC(=O)OC(C)c2ccccc2Cl)cc1` (stereo unspecified): the Potency entry in assay [1] and in assay [2] was “inactive” each time. Turning to `COc1c2c(c(C)c3c1C(=O)OC3)O[C@@]1(C)CCC3(C(C)(C)O)OC(=O)CC[C@]3(C)[C@H]1C2` (stereo partly specified), the Potency result in assay [1] and in assay [2] was “inactive” in each case. For the compound `CN[C@H](CC(C)C)C(=O)N[C@H]1C(=O)N[C@@H](CC(N)=O)C(=O)N[C@H]2C(=O)N[C@H]3C(=O)N[C@H](C(=O)N[C@H](C(=O)O)c4cc(O)cc(O)c4-c4cc3ccc4O)[C@H](O[C@H]3C[C@](C)(N)[C@@H](O)[C@H](C)O3)c3ccc(c(Cl)c3)Oc3cc2cc(c3O[C@@H]2O[C@H](CO)[C@@H](O)[C@H](O)[C@H]2O[C@H]2C[C@](C)(NCc3ccc(-c4ccc(Cl)cc4)cc3)[C@@H](O)[C@H](C)O2)Oc2ccc(cc2Cl)[C@H]1O`, the Potency result in assay [1] and in assay [2] was “inactive” each time. In the case of `CCOc1cc(C)c(Cl)cc1S(=O)(=O)n1cnc2ccccc21`, the Potency result in assay [1] is “inactive”. Consider `CC(C)=CCC/C(C)=C/CCC1(C)Oc2c(c(O)cc3c2CN(C(CCC(=O)O)C(=O)O)C3=O)CC1O` (stereo unspecified), for which the Potency entry in assay [1] and in assay [2] was “inactive” throughout. Turning to `O=C(O)/C=C/c1ccc(O)c(O[C@@H]2O[C@H](CO)[C@@H](O)[C@H](O)[C@H]2O)c1`, the Potency result in assay [1] and in assay [2] was “inactive” each time.

Regarding `C=C1[C@H](OC(C)=O)[C@H]2[C@@H](OC(C)=O)[C@](C)(OC(C)=O)C[C@]2(OC(C)=O)C(=O)[C@H](C)/C=C/C(C)(C)C(=O)[C@H](OC(=O)C(C)C)[C@H]1OC(C)=O`, the Potency result in assay [1] was “inactive”. The same measure, in the same setting: with `COc1ccc(CNC(=O)c2cc(-c3cncc(C)c3)ncc2-c2nccs2)nc1OC` the entry was “inactive”. Regarding `O=C(CC1C(=O)Nc2ccccc21)OC[C@H]1O[C@@H](OCCc2ccc(O)cc2)[C@H](O)[C@@H](O)[C@@H]1O` (stereo partly specified), the Potency entry in assay [1] and in assay [2] was “inactive” in each case. As to `CC12CCC(=O)C=C1C(O)CC1C2C(O)CC2(C)C1CC[C@]2(O)C(=O)CO` (stereo partly specified), the outcome in assay [1] and in assay [2] was “inactive [at 9.29 µM]” each time.

Consider `CCC(C)/C=C(C)/C=C/c1cc2c(cn1)C(=O)C(C)(OC(C)=O)C(O)=C2Cl` (stereo unspecified), for which the Potency entry in assay [1] and in assay [2] was “inactive” each time. In the case of `COC(C(=O)N1Cc2[nH]nc(NC(=O)c3ccc(N4CCN(C)CC4)cc3)c2C1)c1ccccc1` (stereo unspecified), the Potency in assay [1] is 517 nM (active). As for `C[C@@H]1C[C@H]2O[C@@H]2/C=C\C=C\C(=O)Cc2c(Cl)c(O)cc(O)c2C(=O)O1`, the Potency in assay [1] is 2860 nM (active); in assay [2], 438 nM (active) and 5.7 µM (active).

Take `C=C(C(=O)O)[C@H]1C[C@]2(C)[C@@H](O)CC[C@]23O[C@H]1C[C@@H]3C`: the Potency result in assay [1] is “inactive”. With `CC1OC(O[C@H]2CC[C@@]3(C)C(CC[C@]4(C)C3CC=C3C5CC(C)(C)CC[C@]5(C(=O)OC5OC(CO)C(OC6OC(COC7OCC(O)C(O)C7O)C(O)C(O)C6O)C(O)C5O)CC[C@]34C)C2(C)C)C(O)C(O)C1OC1OCC(OC2OCC(O)C(O)C2O)C(O)C1O` (stereo partly specified), the outcome in assay [1] and in assay [2] was “inactive [at 9.29 µM]” throughout. `Cc1nc(NC(=O)N2CCCC2C(N)=O)sc1-c1csc(C(C)(C)C)n1` (stereo unspecified): in assay [1], the Potency entry is “inactive”.
